The source of these data is PubChem BioAssay (NCATS).

The source made the active and inactive calls. How the calls were made is not given here.
Potency means the concentration at half of the fitted maximal effect.

One test is described as follows: Immunotoxin (HA22) sensitization/mitigation study. Vehicle arm (PBS) (AID 1159510). The settings on record: cancer cells viability with PBS vehicle (HA22 study); series mostly up to 46.1 µM; viability (% of control): at the top concentration.
Consider `COc1ccc(CCN2CCN(CCCc3ccccc3)CC2)cc1OC`, for which the Potency was 23.5 µM (active).

In the case of `CC(C)(C)c1cc(NC(=O)Nc2ccc(-c3cn4c(n3)sc3cc(OCCN5CCOCC5)ccc34)cc2)no1`, the Potency is 0.59 µM (active).

With `OC[C@H]1O[C@@H](n2cnc3c2NC=NC[C@@H]3O)C[C@H]1O`, the “viability (% of control)” value is 94.3% (inactive).

As to `CCN(CCCO)CCCOc1ccc2c(Nc3cc(CC(=O)Nc4cccc(F)c4)[nH]n3)ncnc2c1`, the Potency is 18.7 µM (active).

Regarding `NC(=O)C1CCCc2c1[nH]c1ccc(Cl)cc21` (configuration not stated), the “viability (% of control)” value was 95.3% (inactive).

Turning to `CCOc1cc(C=C2C(=O)N(c3ccccc3)N=C2C)cc(Cl)c1OCC(=O)OC`, the Potency was 18.7 µM (active).

For `COc1ccc(C2=N[C@H](c3ccc(Cl)cc3)[C@H](c3ccc(Cl)cc3)N2C(=O)N2CCNC(=O)C2)c(OC(C)C)c1`, the Potency is 2.64 µM (active).

As for `Cn1c2cc(S(C)=O)sc2c2cnn(Cc3cccc(N)c3)c(=O)c21` (configuration not stated), the “viability (% of control)” value was 118% (inactive).

Turning to `CCC[C@H](NC(=O)C(C#N)=Cc1cccc(Br)n1)c1ccccc1`, the Potency is 1.05 µM (active).

As to `Cc1cccc(-c2[nH]c(C(C)(C)C)nc2-c2ccc3nccnc3c2)n1`, the “viability (% of control)” value is 101% (inactive).

In the case of `Cn1c(=O)c(F)c(Nc2ccc(I)cc2F)c2c(=O)n(C[C@@H](O)CO)cnc21`, the Potency is 23.5 µM (active).

As to `Cc1cccc(-c2nn(C(=S)Nc3ccccc3)cc2-c2ccnc3ccccc23)n1`, the Potency is 18.7 µM (active).

With `CS(=O)(=O)c1cccc(CNc2nc(Nc3ccc4c(c3)CCC(=O)N4)ncc2C(F)(F)F)c1`, the Potency is 4.69 µM (active).

Turning to `CN1CCN(CCOc2cc(OC3CCOCC3)c3c(Nc4c(Cl)ccc5c4OCO5)ncnc3c2)CC1`, the Potency is 20.9 µM (active).

As for `CCOc1cc(C(=O)Nc2ccc(Cl)c(-c3nc4ccccc4[nH]3)c2)cc(OCC)c1OCC`, the Potency was 14.8 µM (active).

As to `O=C(Nc1ccccc1-c1cn2c(CN3CCNCC3)csc2n1)c1cnc2ccccc2n1`, the Potency is 26.4 µM (active).

Regarding `COc1ccc2c3n(c(=NC(=O)c4cccnc4)nc2c1OC)CCN3`, the Potency was 11.8 µM (active).

Regarding `Cc1cccc(Nc2nc(N[C@@H]3CCCC[C@H]3N)ncc2C(N)=O)c1`, the Potency was 18.7 µM (active).

Take `Cc1ccccc1C(C(=O)NC1CCCC1)N(C(=O)Cn1cnc2ccccc21)c1cccc(F)c1` (configuration not stated): the Potency is 23.5 µM (active).

For the molecule `CNC(=O)c1ccc(N2C(=S)N(c3ccc(C#N)c(C(F)(F)F)c3)C(=O)C2(C)C)cc1F`, the “viability (% of control)” value was 87.8% (inactive).

For the molecule `COc1ccc(CC2SC(=O)NC2=O)cc1C(=O)NCc1ccc(C(F)(F)F)cc1` (configuration not stated), the “viability (% of control)” value is 79.6% (inactive).

In the case of `COc1ccc(-c2oc3cc(OC)ccc3c2C(=O)c2ccc(C#N)cc2)cc1`, the “viability (% of control)” value is 95.9% (inactive).

Turning to `Cc1cnc(-c2cnc(NCCNc3ccc(C#N)cn3)nc2-c2ccc(Cl)cc2Cl)[nH]1`, the Potency is 0.935 µM (active).

Take `COc1cccc(OC)c1-c1cc(C(=O)NC2(C(=O)O)C3CC4CC(C3)CC2C4)nn1-c1ccnc2cc(Cl)ccc12` (configuration not stated): the Potency was 29.6 µM (active).

In the case of `CNCc1ccc(-c2[nH]c3cc(F)cc4c3c2CCNC4=O)cc1`, the Potency is 20.9 µM (active).

Regarding `CC[C@@H]1C(=O)N(C)c2cnc(Nc3ccc(C(=O)NC4CCC(N5CCN(CC6CC6)CC5)CC4)cc3OC)nc2N1C(C)C` (some centres not stated), the Potency was 0.0132 µM (active).

Take `CC(C)C[C@H](NC(=O)[C@@H](O)[C@H](N)Cc1ccccc1)C(=O)O`: the “viability (% of control)” value is 108% (inactive).

As to `COc1ccc(CCN(C)CCCOc2ccc(S(=O)(=O)c3[nH]c4ccccc4c3C(C)C)cc2)cc1OC`, the Potency is 26.4 µM (active).

As to `Cc1ccc(NC(=O)c2cccc(C(C)(C)C#N)c2)cc1Nc1ccc2ncn(C)c(=O)c2c1`, the Potency is 23.5 µM (active).

`CC(=O)NC(C)c1ccc(Oc2ccc(OC(C)C)cc2)cc1` (configuration not stated): the Potency is 16.6 µM (active).

In the case of `CCc1cncnc1N1CCN(Cc2nc3ccc(C(F)(F)F)cc3[nH]2)CC1`, the Potency was 7.43 µM (active).

Turning to `NC(=O)Nc1cc(-c2cccc(F)c2)sc1C(=O)N[C@H]1CCCNC1`, the Potency was 0.105 µM (active).

Consider `C[C@@H]1CN(CC(=O)Nc2ccc3c(c2)Cc2cccc(-c4cc(=O)cc(N5CCOCC5)o4)c2S3)C[C@H](C)O1`, for which the Potency was 16.6 µM (active).

With `Nc1cc(C(F)(F)F)c(-c2cc(N3CCOCC3)nc(N3CCOCC3)n2)cn1`, the Potency is 1.05 µM (active).

For the molecule `CN1CCN(c2cc(C(=O)Nc3ccc4c(c3)-c3c(c(C(N)=O)nn3-c3ccc(F)cc3)CC4)c(Cl)cn2)CC1`, the Potency was 26.4 µM (active).

With `CCCCn1c(=O)n(Cc2ccccc2F)c(=O)c2[nH]c(Cc3ccc(NC(C)=O)cc3)nc21`, the “viability (% of control)” value is 93.3% (inactive).

On to `O=C1C(CCC(O)c2ccc(F)cc2)C(c2ccc(O)cc2)N1c1ccc(F)cc1` (configuration not stated), for which the “viability (% of control)” value is 96.7% (inactive).

Take `O=C(c1cc(Cc2n[nH]c(=O)c3ccccc23)ccc1F)N1CCN(C(=O)C2CC2)CC1`: the Potency is 14.8 µM (active).

Consider `CC(C)c1onc(-c2c(Cl)cccc2Cl)c1COc1ccc(/C=C/c2cccc(C(=O)O)c2)c(Cl)c1`, for which the Potency is 3.32 µM (active).

A short description of another test: Immunotoxin (SS1P) sensitization/mitigation study. Vehicle arm (DMEM) (AID 1159513). The settings on record: cell viability with vehicle (DMEM); series mostly up to 46.1 µM; activity, % of control (viability): at the top concentration.
For `OC[C@H]1O[C@@H](n2cnc3c2NC=NC[C@@H]3O)C[C@H]1O`, the “activity, % of control (viability)” value is 92.9% (inactive).

As to `CCOc1cc(C=C2C(=O)N(c3ccccc3)N=C2C)cc(Cl)c1OCC(=O)OC`, the “activity, % of control (viability)” value was 107% (inactive).

Take `COc1ccc2c3n(c(=NC(=O)c4cccnc4)nc2c1OC)CCN3`: the Potency was 3.72 µM (active).

`COc1ccc(-c2oc3cc(OC)ccc3c2C(=O)c2ccc(C#N)cc2)cc1`: the “activity, % of control (viability)” value was 89.9% (inactive).

In the case of `Cc1ccc(NC(=O)c2cccc(C(C)(C)C#N)c2)cc1Nc1ccc2ncn(C)c(=O)c2c1`, the Potency was 20.9 µM (active).

In the case of `NC(=O)Nc1cc(-c2cccc(F)c2)sc1C(=O)N[C@H]1CCCNC1`, the Potency is 0.59 µM (active).

For the molecule `Nc1cc(C(F)(F)F)c(-c2cc(N3CCOCC3)nc(N3CCOCC3)n2)cn1`, the Potency is 0.935 µM (active).

For `O=C1C(CCC(O)c2ccc(F)cc2)C(c2ccc(O)cc2)N1c1ccc(F)cc1` (configuration not stated), the “activity, % of control (viability)” value was 98.8% (inactive).
